ChEMBL document CHEMBL3988442, “University of Dundee, Small-Polar-MMV Screening Library” (2021)

Molecular target: AMP-activated protein kinase, AMPK (Homo sapiens) (UniProt P54646+O43741+P54619+Q9UGJ0+Q9Y478+Q13131+Q9UGI9)
Assay: AMP-dependent Kinase enzyme assay. An in vitro enzyme assay that detects ADP turnover that is directly proportional to AMPK activity. This uses naive AMPK that is activated during the assay with MK-8722
Type: functional
Parameters: scale not given: direction of the effect not stated beside the values
Settings: 30 µM

Compound | Percent Effect
c1cncc(CNCCc2cccs2)c1 | -7.73%
CNc1ccc(C2CN(c3cc(C)nc(N)n3)CCO2)nc1 (stereo unspecified) | 17.3%
Cc1ccc(N2CCC(c3cc(Cc4ccccc4)n[nH]3)CC2)nn1 | 10.9%
CC(CN1CCOC1=O)NC(=O)c1cccc2cc[nH]c12 (stereo unspecified) | 8.07%
O=C(NCC1CCOC1)c1cc(-c2ccccc2Cl)[nH]n1 (stereo unspecified) | 2.35%
CCN(CC(=O)NC(C)(C)C)Cc1cccc2c1OCCO2 | -0.533%
CSc1ncccc1C(=O)Nc1ccc(Cn2ccccc2=O)cc1 | -11.3%
CCN(CC)c1ncccc1CNCc1ccc(-c2ccn[nH]2)s1 | 1.23%
CCCC1COCCN1Cc1ccc(S(=O)(=O)NC)cc1 (stereo unspecified) | 0.167%
COCC(=O)NCCc1nc2cc(-c3ccc(OC)cc3)ncn2n1 | 8.07%
CC(C)Oc1cccc(CN(C)C(=O)Nc2cccn(C)c2=O)c1 | -63%
CCC(=O)Nc1cccc(OCC(=O)N(C)CCCC2CCCO2)c1 (stereo unspecified) | 11.8%
CN(CCc1ncnn1C1Cc2ccccc2C1)C1CCS(=O)(=O)C1 (stereo unspecified) | -4.47%
O=C(c1cccnc1O)N1CCC2(CCCO2)CC1 | 0.948%
Fc1ccc(OCCCNC2=NCCN2)cc1 | -0.85%
CCCN(CC(=O)NC)C(=O)c1ccc(-c2nc(C)cs2)cc1 | 1.67%
COC(=O)c1ccc(CCn2cnc(C#N)n2)cc1 | -2.56%
CC(NC(=O)N1CCCN(C)CC1)c1ccc(S(N)(=O)=O)cc1 (stereo unspecified) | 5.68%
O=C(NCCN1CCNC1=O)c1cnc(-c2cccnc2)nc1 | 6.47%
CC(NCC(=O)NCC(=O)Nc1ccc(F)cc1)c1cccs1 (stereo unspecified) | 8.16%
CC(C(=O)NCC(C)(C)c1ccc(Br)cc1)n1cncn1 (stereo unspecified) | 0.177%
